According to ChEMBL document CHEMBL2218924, “A broad activity screen in support of a chemogenomic map for kinase signalling research and drug discovery” (Biochem J, 2013):

Columns and labels:
[1] = biological target: Calcium/calmodulin-dependent protein kinase type 1 (Homo sapiens) (UniProt Q14012); details: at 1 µM
[2] = biological target: Calcium/calmodulin-dependent protein kinase type 1 (Homo sapiens) (UniProt Q14012); details: at 10 µM
[3] = biological target: Calcium/calmodulin-dependent protein kinase type II subunit beta (Homo sapiens) (UniProt Q13554); details: at 1 µM
Calcium/calmodulin-dependent protein kinase type II subunit beta (Homo sapiens), sequence (Q13554 whole entry): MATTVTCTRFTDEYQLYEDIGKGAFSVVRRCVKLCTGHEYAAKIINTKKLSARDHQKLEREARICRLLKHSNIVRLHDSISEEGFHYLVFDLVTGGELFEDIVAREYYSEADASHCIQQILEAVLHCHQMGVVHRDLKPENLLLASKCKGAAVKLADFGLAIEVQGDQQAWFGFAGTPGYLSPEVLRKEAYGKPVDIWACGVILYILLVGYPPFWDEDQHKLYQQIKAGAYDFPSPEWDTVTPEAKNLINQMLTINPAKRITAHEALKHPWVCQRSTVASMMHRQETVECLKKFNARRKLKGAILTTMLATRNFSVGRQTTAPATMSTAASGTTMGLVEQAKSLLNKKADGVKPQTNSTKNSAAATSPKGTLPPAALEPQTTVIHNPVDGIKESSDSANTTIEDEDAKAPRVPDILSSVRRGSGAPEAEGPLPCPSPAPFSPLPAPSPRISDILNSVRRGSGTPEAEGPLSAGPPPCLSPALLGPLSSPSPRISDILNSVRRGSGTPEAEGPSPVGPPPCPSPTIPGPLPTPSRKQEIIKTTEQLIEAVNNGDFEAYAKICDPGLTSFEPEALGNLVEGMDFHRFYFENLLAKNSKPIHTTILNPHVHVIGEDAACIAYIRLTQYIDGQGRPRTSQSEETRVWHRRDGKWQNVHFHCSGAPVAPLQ

[4] = biological target: Calcium/calmodulin-dependent protein kinase type II subunit beta (Homo sapiens) (UniProt Q13554); details: at 10 µM
[5] = biological target: Calcium/calmodulin-dependent protein kinase type II subunit gamma (Homo sapiens) (UniProt Q13555); details: at 1 µM
Calcium/calmodulin-dependent protein kinase type II subunit gamma (Homo sapiens), sequence (Q13555 whole entry): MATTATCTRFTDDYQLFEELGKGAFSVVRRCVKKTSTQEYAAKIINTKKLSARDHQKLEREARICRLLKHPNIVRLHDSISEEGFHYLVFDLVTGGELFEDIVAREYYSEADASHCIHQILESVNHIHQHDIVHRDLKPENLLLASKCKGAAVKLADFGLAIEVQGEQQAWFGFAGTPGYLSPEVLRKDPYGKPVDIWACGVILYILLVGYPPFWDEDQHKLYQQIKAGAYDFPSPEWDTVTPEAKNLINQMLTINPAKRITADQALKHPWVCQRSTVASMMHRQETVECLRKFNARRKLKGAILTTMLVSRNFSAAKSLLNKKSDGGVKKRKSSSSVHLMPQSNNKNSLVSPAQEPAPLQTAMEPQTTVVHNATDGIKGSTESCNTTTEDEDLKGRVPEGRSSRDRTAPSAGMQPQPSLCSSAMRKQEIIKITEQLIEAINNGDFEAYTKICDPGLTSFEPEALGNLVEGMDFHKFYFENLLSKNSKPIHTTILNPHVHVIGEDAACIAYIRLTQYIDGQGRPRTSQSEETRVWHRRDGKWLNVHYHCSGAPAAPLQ

[6] = biological target: Calcium/calmodulin-dependent protein kinase type II subunit gamma (Homo sapiens) (UniProt Q13555); details: at 10 µM
[7] = biological target: Calcium/calmodulin-dependent protein kinase type II subunit delta (Homo sapiens) (UniProt Q13557); details: at 1 µM
Calcium/calmodulin-dependent protein kinase type II subunit delta (Homo sapiens), sequence (Q13557 whole entry): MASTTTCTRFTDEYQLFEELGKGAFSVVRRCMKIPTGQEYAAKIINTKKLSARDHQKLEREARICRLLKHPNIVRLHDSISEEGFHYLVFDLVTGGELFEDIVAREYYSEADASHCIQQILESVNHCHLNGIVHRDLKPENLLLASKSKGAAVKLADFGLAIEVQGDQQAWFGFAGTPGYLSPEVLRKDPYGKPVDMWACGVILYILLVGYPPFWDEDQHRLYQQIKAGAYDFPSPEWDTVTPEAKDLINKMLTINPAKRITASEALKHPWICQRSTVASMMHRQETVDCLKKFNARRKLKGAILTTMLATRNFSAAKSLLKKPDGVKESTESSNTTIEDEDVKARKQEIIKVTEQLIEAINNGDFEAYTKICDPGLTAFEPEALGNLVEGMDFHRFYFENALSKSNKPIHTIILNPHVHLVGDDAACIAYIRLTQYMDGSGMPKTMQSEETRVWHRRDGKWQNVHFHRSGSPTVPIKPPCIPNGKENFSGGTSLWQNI

[8] = biological target: Calcium/calmodulin-dependent protein kinase type II subunit delta (Homo sapiens) (UniProt Q13557); details: at 10 µM
[9] = biological target: T1, Calcium/calmodulin-dependent protein kinase type IV (Homo sapiens) (UniProt Q16566); details: at 1 µM
T1 sequence (whole entry): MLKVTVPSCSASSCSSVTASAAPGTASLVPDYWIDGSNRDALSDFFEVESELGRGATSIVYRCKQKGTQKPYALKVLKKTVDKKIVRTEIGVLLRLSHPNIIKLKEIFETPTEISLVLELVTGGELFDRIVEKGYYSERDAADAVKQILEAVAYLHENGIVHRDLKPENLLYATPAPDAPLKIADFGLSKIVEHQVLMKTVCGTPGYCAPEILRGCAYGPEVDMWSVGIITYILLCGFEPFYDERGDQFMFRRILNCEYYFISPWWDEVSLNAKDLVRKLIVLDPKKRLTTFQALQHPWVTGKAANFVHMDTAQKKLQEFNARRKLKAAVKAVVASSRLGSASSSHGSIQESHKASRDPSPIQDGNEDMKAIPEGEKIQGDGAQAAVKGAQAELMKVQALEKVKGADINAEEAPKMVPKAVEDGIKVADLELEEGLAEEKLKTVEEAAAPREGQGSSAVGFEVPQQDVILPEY

[10] = biological target: T1, Calcium/calmodulin-dependent protein kinase type IV (Homo sapiens); details: at 10 µM
[11] = biological target: Death-associated protein kinase 1 (Homo sapiens) (UniProt P53355); details: at 10 µM
Death-associated protein kinase 1 (Homo sapiens), sequence (P53355 whole entry, looked up): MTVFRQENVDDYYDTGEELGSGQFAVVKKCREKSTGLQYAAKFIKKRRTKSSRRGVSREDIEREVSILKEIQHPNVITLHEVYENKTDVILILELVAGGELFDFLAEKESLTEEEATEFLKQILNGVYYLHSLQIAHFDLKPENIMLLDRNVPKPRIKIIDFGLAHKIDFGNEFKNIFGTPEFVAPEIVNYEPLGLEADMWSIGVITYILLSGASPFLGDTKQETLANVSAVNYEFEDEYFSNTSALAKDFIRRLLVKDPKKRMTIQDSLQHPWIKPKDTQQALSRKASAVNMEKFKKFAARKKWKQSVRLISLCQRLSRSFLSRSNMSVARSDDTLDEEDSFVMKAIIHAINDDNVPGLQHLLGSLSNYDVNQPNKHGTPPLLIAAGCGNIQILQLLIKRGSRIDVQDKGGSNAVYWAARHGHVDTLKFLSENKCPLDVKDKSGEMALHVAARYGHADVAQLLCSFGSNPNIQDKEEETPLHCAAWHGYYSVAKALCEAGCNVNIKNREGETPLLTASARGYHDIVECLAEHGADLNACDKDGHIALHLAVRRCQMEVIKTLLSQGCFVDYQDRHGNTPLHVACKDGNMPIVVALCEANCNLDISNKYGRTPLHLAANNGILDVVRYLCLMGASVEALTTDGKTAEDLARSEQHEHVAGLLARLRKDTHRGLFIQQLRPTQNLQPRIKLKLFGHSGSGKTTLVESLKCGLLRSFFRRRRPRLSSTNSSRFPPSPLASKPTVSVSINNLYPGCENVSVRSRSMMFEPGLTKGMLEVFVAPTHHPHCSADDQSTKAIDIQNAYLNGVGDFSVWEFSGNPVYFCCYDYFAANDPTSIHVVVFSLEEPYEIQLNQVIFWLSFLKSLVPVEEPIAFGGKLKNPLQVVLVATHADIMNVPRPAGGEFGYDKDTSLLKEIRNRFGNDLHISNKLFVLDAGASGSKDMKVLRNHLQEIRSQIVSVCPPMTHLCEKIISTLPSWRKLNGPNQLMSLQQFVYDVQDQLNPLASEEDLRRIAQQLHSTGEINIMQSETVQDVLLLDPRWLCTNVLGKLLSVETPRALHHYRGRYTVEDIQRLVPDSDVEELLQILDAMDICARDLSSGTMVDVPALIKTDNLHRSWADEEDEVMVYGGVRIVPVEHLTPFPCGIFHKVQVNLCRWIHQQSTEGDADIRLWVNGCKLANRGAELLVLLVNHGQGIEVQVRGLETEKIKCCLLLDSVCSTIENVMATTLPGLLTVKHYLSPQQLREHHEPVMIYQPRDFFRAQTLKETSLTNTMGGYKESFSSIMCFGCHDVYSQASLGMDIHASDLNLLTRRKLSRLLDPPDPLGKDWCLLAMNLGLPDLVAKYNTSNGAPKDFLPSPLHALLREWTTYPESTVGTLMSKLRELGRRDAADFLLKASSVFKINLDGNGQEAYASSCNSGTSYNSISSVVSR

[12] = biological target: Death-associated protein kinase 2 (Homo sapiens) (UniProt Q9UIK4); details: at 1 µM
Death-associated protein kinase 2 (Homo sapiens), sequence (Q9UIK4 whole entry, looked up): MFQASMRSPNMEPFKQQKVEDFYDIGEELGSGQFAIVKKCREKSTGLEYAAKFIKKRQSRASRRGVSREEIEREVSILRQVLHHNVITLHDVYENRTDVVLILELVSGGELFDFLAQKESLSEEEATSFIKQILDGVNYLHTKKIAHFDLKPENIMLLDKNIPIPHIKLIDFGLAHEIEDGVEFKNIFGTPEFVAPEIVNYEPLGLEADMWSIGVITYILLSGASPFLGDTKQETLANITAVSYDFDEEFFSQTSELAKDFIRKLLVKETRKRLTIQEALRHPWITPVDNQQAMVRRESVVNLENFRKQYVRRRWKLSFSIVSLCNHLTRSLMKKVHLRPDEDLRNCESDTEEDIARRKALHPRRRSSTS

[13] = biological target: Death-associated protein kinase 2 (Homo sapiens) (UniProt Q9UIK4); details: at 10 µM
[14] = biological target: T2, Serine/threonine-protein kinase DCLK2 (Homo sapiens) (UniProt Q8N568); details: at 1 µM
T2 sequence (whole entry): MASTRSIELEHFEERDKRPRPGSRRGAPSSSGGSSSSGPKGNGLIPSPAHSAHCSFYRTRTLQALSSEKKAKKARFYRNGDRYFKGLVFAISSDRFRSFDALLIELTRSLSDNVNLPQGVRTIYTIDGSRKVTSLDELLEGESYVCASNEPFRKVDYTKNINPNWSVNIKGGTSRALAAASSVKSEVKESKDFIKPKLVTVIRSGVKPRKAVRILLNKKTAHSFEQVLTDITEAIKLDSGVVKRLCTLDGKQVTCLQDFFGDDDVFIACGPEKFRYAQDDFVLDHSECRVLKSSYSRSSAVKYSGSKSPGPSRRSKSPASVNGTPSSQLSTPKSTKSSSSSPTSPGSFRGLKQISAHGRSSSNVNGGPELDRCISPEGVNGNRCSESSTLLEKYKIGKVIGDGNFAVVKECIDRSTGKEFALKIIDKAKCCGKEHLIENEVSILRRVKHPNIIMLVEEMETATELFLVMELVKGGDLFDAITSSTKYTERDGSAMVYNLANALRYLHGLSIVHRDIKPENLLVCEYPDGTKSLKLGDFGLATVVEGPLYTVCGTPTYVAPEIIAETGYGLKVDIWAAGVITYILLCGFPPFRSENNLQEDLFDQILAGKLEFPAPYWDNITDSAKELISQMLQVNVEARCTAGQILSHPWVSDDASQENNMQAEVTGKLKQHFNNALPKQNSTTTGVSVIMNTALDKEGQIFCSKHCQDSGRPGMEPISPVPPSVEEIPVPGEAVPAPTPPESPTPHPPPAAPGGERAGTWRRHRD

[15] = biological target: T2, Serine/threonine-protein kinase DCLK2 (Homo sapiens); details: at 10 µM
[16] = biological target: T3, Discoidin domain-containing receptor 2 (Homo sapiens) (UniProt Q16832); details: at 1 µM
T3 sequence (whole entry): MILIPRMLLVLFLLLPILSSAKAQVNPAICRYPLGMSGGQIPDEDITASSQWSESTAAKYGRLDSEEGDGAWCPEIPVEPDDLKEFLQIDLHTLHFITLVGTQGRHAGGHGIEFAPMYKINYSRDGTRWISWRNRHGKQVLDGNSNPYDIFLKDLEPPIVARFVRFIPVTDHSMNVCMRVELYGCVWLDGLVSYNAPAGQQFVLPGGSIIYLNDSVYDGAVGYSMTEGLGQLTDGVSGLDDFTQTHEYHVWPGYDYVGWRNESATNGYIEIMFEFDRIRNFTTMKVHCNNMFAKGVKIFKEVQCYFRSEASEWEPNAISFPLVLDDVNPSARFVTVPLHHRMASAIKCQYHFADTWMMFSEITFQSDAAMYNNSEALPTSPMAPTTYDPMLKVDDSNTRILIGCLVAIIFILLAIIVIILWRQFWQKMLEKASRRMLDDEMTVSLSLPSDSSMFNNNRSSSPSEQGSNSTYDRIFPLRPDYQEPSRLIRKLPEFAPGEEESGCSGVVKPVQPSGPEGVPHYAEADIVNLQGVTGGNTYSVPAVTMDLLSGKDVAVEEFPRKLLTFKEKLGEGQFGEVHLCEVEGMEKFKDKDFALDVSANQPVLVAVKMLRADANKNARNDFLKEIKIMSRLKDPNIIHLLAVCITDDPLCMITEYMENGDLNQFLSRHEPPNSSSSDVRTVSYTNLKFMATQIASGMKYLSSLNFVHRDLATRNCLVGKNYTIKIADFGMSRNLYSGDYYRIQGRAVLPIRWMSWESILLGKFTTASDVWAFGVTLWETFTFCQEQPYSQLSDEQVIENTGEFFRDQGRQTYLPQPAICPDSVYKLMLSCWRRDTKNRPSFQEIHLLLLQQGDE

[17] = biological target: T3, Discoidin domain-containing receptor 2 (Homo sapiens); details: at 10 µM
[18] = biological target: T4, Myotonin-protein kinase (Homo sapiens) (UniProt Q09013); details: at 1 µM
T4 sequence (whole entry): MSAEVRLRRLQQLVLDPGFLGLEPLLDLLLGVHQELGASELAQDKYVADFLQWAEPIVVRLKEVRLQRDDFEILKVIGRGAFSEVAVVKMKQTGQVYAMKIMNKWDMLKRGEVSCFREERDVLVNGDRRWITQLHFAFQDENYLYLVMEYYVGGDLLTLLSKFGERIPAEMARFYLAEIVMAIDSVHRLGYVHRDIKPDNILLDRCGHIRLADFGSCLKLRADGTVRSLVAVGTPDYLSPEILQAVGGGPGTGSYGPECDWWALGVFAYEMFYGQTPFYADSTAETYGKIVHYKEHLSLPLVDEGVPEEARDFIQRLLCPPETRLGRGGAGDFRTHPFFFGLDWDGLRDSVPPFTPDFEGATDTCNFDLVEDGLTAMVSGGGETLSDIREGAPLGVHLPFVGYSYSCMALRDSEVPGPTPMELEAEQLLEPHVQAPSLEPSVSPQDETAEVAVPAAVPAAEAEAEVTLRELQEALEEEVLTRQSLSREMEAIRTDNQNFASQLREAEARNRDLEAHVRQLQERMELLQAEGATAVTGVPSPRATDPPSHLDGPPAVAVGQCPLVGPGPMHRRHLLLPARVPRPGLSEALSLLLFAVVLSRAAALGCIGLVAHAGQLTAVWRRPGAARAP

[19] = biological target: T4, Myotonin-protein kinase (Homo sapiens); details: at 10 µM
[20] = biological target: T5, Serine/threonine-protein kinase 17A (Homo sapiens) (UniProt Q9UEE5); details: at 1 µM
T5 sequence (whole entry): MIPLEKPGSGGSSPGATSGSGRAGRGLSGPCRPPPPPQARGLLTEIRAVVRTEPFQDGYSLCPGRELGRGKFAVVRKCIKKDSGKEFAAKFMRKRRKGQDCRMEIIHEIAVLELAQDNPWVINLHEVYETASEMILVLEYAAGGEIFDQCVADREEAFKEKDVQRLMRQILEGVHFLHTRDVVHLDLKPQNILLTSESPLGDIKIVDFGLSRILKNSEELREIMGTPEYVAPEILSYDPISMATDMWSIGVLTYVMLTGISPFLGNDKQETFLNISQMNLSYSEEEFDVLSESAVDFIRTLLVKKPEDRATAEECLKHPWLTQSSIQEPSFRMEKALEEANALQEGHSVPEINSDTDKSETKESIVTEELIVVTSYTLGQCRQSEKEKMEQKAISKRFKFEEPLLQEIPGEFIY

Calcium/calmodulin-dependent protein kinase type 1 (Homo sapiens), sequence (Q14012 whole entry, looked up): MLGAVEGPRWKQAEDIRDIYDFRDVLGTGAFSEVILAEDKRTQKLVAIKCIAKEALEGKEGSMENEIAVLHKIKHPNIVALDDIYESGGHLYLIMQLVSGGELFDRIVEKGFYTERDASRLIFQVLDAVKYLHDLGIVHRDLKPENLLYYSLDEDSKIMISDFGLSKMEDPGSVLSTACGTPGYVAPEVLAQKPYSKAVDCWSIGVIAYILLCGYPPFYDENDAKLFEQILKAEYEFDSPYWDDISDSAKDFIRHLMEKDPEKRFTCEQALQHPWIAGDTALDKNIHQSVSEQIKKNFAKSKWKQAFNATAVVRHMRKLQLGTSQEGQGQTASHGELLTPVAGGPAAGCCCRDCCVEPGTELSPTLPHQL

SMILES	residual activity [1] [%]	residual activity [2] [%]	residual activity [3] [%]	residual activity [4] [%]	residual activity [5] [%]	residual activity [6] [%]	residual activity [7] [%]	residual activity [8] [%]	residual activity [9] [%]	residual activity [10] [%]	residual activity [11] [%]	residual activity [12] [%]	residual activity [13] [%]	residual activity [14] [%]	residual activity [15] [%]	residual activity [16] [%]	residual activity [17] [%]	residual activity [18] [%]	residual activity [19] [%]	residual activity [20] [%]
Ic1cccc(CSc2nnc(-c3ccncc3)o2)c1	97	79	75	55	85	74	73	65	106	100	76	96	100	100	97	86	82	82	81	100
CNc1cc2c(Nc3cccc(Br)c3)ncnc2cn1	95	65	87	51	93	32	85	42	110	56	60	86	69	121	97	84	68	107	113	64
O=C1NC(=O)/C(=C\c2ccc3nccnc3c2)S1	109	80	65	18	91	34	76	28	109	84	78	68	27	73	71	109	101	114	122	63
O=C1c2ccccc2-[n+]2ccc3c([nH]c4ccccc43)c21	81	68	92	76	103	78	95	81	102	93	84	95	96	105	94	78	84	101	80	104
COc1ccc(S(=O)(=O)N(CCO)c2ccccc2CN(C)C/C=C/c2ccc(Cl)cc2)cc1	92	38	96	20	107	67	101	47	106	92	65	100	87	91	107	97	97	99	89	95
Cc1ccc(S(=O)(=O)/C=C/C#N)cc1	95	77	101	88	103	94	104	107	108	86	87	104	105	125	99	98	100	125	100	105
Oc1ccc(Nc2nc(-c3ccc(Cl)cc3)cs2)cc1	94	53	98	92	98	89	102	98	102	114	107	101	107	123	179	97	104	100	98	119
O=c1cc(-c2cccc3c2Sc2ccccc2S3)oc(N2CCOCC2)c1	113	87	96	82	101	85	96	84	114	98	81	106	89	118	85	93	100	120	105	106
COc1cc2ncnc(Nc3ccc(Oc4ccccc4)cc3)c2cc1OC	102	76	88	84	102	102	105	111	103	104	106	99	118	82	252	113	103	98	139	81
COc1cc2ncnc(N3CCN(C(=O)Nc4ccc(Oc5ccccc5)cc4)CC3)c2cc1OC	104	97	80	89	111	100	104	93	122	97	102	93	112	98	242	106	117	115	142	120
Cn1nc2c3c(cccc31)C(=O)c1ccccc1-2	75	74	77	67	87	37	85	36	96	62	77	93	76	75	89	100	104	127	84	50
COc1ccc(OC)c2c(=S)c3ccccc3[nH]c12	96	77	92	54	90	54	95	62	100	84	93	106	95	101	67	99	103	120	87	94
CCN(CC)CCCCN1c2ccccc2Oc2ccc(Cl)cc21	107	89	106	93	111	97	112	112	126	118	99	111	109	96	104	115	90	120	136	124
